# Active and inactive are the calls of the source.
# Key:
# [1] = tested on: PRMT1 (protein arginine N-methyltransferase 1); assay: small molecules binding arginine methyltransferase PRMT1 – biochemical, small-molecule microarray, 635 nm fluorescence, primary screen (AID 1088); settings: higher = more signal;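 note: binding of Prmt1 protein to compounds spotted on small-molecule microarray slides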
# [2] = growth effects on S. cerevisiae YJM789 – YJM789 clinical isolate, OD600, 24 h, basal, primary screen (AID 1089); settings: higher = more signal, called active from +8 up or from −8 down;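 note: growth of clinical yeast isolate S. cerevisiae YJM 789 seeded 1000 cells per well; test concentration not given here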
# [3] = S. pombe growth modifiers, basal conditions – strain 972, OD600, 24 h, no modulator, primary screen (AID 1090);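 note: basal condition with compound alone and no growth modifier present; test concentration not given here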; settings: S. pombe 972 growth, higher = more signal, called active from +8 up or from −8 down
# [4] = budding yeast growth modifiers under rapamycin – strain BY4716, OD600, 96 h, primary screen (AID 1091); note: test concentration not given here; settings: S. cerevisiae BY4716 + rapamycin, higher = more signal, called active from +8 up or from −8 down
# [5] = target: Torsin-1A-interacting protein 2 (Homo sapiens) (UniProt Q8NFQ8); assay: small molecules binding lysate-expressed LULL1 – cell lysate, human LULL1 lysate, 635/667 nm fluorescence, primary screen (AID 1092); settings: small-molecule microarray, hLULL1 lysate binding, 635 nm fluorescence; higher = more signal;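 note: probe is lysate of COS7 cells overexpressing human LULL1; score merges per-feature 667 nm fluorescence with signal-to-noise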
# Chain of Torsin-1A-interacting protein 2 (Homo sapiens) (Q8NFQ8 whole entry, looked up): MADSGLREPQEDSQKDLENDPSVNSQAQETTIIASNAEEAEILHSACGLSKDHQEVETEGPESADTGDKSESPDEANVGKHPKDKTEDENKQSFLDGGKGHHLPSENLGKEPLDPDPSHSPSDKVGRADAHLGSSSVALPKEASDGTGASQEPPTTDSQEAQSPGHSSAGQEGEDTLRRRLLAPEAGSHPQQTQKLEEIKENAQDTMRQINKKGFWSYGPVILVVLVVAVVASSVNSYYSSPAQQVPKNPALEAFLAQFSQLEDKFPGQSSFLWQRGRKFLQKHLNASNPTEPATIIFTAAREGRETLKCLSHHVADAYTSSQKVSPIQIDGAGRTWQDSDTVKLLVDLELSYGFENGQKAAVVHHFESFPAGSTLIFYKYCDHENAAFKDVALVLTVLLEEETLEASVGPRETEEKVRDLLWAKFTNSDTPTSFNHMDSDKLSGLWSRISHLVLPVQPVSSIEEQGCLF
# [6] = optical density change of DRC41 E. coli – strain DRC41, OD650, 24 h, E. coli filamentation project, primary screen (AID 1093);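 note: MC1000 strain lacking acrAB efflux and sulA so SOS filamentation is blocked; test concentration not given here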; settings: E. coli DRC41 growth, higher = more signal, called active from +8 up or from −8 down
# [7] = probe aLefty2 binding to arrayed compounds – biochemical, biotinylated probe, 635/667 nm fluorescence, primary screen (AID 1094); settings: small-molecule microarray, higher = more signal;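 note: score merges spot fluorescence near 667 nm with spot signal-to-noise ratio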
# [8] = tested on: Noggin (protein binding on small-molecule microarray); assay: small molecules binding Noggin protein – biochemical, 635/667 nm fluorescence, primary screen (AID 1095); settings: 635 nm fluorescence, higher = more signal;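 note: score merges 667 nm feature fluorescence with signal to noise over triplicate slides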
# [9] = target: Neurogenic locus notch homolog protein 3 (Homo sapiens) (UniProt Q9UM47); assay: small molecules binding NOTCH3 protein – biochemical, 635/667 nm fluorescence, primary screen (AID 1096); settings: small-molecule microarray, 635 nm fluorescence, higher = more signal
# Chain of Neurogenic locus notch homolog protein 3 (Homo sapiens) (Q9UM47 whole entry, looked up): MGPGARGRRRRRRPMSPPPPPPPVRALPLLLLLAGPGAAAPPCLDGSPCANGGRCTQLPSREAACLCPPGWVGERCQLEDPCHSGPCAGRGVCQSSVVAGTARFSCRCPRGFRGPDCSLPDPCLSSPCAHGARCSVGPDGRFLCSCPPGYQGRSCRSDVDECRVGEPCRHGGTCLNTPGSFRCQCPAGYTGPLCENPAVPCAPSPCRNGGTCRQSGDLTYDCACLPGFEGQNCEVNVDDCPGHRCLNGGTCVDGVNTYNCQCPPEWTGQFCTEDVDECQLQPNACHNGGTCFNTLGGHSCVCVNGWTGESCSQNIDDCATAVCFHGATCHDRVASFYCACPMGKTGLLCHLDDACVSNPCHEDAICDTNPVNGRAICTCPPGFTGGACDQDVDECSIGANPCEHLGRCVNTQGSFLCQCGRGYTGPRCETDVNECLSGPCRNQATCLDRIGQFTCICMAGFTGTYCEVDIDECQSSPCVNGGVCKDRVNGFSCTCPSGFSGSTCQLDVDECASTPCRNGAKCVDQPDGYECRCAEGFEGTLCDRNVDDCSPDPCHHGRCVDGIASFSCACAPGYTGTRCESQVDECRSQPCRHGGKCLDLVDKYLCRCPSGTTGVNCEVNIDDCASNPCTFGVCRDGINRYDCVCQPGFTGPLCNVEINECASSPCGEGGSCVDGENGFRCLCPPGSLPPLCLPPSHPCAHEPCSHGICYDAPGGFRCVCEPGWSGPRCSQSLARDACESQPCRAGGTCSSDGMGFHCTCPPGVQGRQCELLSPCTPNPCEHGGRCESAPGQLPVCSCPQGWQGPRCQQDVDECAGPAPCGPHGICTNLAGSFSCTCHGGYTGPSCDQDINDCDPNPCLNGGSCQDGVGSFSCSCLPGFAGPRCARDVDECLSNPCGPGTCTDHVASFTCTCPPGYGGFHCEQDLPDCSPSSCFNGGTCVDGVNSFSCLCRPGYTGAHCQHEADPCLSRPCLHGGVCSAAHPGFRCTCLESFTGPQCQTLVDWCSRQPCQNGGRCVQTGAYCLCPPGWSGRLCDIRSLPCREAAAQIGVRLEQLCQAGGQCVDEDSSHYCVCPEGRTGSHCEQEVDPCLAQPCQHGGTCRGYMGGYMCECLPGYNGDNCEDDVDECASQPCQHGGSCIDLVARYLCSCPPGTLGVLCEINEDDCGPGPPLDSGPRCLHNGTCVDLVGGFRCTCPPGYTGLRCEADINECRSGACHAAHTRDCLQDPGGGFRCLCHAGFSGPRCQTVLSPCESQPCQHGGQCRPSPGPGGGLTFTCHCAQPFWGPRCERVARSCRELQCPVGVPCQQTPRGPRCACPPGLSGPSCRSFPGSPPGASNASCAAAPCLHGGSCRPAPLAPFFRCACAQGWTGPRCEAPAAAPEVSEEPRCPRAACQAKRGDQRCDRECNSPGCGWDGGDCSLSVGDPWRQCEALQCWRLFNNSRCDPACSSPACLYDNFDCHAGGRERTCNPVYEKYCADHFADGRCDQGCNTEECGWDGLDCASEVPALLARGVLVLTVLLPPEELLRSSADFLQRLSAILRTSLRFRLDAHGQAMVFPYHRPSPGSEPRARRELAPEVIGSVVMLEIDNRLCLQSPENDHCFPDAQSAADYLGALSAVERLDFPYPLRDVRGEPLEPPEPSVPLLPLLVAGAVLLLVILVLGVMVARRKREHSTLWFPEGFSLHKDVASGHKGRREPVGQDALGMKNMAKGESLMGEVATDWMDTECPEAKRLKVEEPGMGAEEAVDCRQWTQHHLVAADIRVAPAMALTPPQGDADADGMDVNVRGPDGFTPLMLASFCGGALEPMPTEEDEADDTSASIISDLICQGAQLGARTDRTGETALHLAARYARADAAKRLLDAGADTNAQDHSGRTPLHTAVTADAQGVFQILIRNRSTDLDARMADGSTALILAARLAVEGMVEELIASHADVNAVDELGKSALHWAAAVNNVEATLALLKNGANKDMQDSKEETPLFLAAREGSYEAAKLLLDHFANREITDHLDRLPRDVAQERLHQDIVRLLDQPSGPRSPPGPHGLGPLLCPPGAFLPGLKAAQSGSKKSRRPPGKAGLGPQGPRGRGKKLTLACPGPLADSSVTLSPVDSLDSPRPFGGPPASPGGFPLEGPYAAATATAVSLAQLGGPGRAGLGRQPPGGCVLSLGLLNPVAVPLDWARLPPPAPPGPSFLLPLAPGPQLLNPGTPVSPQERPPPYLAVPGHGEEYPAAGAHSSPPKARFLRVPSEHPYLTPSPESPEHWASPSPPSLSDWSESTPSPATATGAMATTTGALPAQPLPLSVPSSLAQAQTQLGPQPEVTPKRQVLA
# [10] = probe aEGFR binding to arrayed compounds – biochemical, biotinylated probe, 635/667 nm fluorescence, primary screen (AID 1097); settings: small-molecule microarray, higher = more signal;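 note: probe is a biotinylated anti-EGFR antibody binding compounds printed on slides; score combines fluorescence near 667 nm and signal to noise of each spot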
# [11] = tested on: Plasmodium falciparum Sir2 (PF13_0152, Sir2A); assay: Plasmodium falciparum Sir2A binding compounds – biochemical, small-molecule microarray, 635 nm fluorescence, primary screen (AID 1098); settings: fluorescence 635 nm, higher = more signal;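 note: score merges spot fluorescence intensity with its signal-to-noise ratio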
# [12] = probe aDKK1 binding to arrayed compounds – biochemical, biotinylated probe, 635/667 nm fluorescence, primary screen (AID 1099); settings: small-molecule microarray, higher = more signal;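 note: score merges 667nm spot fluorescence with signal to noise across triplicate slides; reference of the scale not given here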
# [13] = probe aCHRDL2 binding to arrayed compounds – biochemical, biotinylated probe, 635/667 nm fluorescence, primary screen (AID 1100); settings: small-molecule microarray, higher = more signal
# [14] = change in splice reporter luminescence, either direction, cell-based, HEK293, spliceosome inhibition project, primary screen (AID 1101); settings: HEK293 splicing luciferase reporter, 24 h, higher = more signal, called active from +8 up or from −8 down;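 note: HEK293 cells carrying a splicing-competent luciferase reporter gene; test concentration not given here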
# [15] = target: Fibroblast growth factor 10 (Homo sapiens) (UniProt O15520); assay: compounds binding fibroblast growth factor 10 – biochemical, small-molecule microarray, 635 nm fluorescence, primary screen (AID 1102); settings: FGF10 binding, fluorescence 635 nm, higher = more signal
# Chain of Fibroblast growth factor 10 (Homo sapiens) (O15520 whole entry, looked up): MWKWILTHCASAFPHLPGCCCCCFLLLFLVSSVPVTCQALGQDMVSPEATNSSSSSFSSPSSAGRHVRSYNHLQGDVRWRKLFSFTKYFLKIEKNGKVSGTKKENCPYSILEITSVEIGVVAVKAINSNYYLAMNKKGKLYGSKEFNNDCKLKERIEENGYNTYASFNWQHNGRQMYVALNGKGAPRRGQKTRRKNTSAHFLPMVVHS
# [16] = tested on: glycogen synthase kinase-3 (GSK3A per assay name; protocol says GSK3B); assay: compounds binding glycogen synthase kinase-3 – biochemical, small-molecule microarray, 635 nm fluorescence, GSK3A, primary screen (AID 1103); settings: fluorescence 635 nm, higher = more signal; note: the record names both GSK3A and GSK3B
# [17] = target: Epidermal growth factor receptor (Homo sapiens) (UniProt P00533); assay: compounds binding epidermal growth factor receptor – biochemical, small-molecule microarray, 635 nm fluorescence, primary screen (AID 1104); settings: EGFR binding, higher = more signal;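 note: score merges 667 nm emission intensity with spot signal to noise over triplicate slides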
# Chain of Epidermal growth factor receptor (Homo sapiens) (P00533 whole entry, looked up): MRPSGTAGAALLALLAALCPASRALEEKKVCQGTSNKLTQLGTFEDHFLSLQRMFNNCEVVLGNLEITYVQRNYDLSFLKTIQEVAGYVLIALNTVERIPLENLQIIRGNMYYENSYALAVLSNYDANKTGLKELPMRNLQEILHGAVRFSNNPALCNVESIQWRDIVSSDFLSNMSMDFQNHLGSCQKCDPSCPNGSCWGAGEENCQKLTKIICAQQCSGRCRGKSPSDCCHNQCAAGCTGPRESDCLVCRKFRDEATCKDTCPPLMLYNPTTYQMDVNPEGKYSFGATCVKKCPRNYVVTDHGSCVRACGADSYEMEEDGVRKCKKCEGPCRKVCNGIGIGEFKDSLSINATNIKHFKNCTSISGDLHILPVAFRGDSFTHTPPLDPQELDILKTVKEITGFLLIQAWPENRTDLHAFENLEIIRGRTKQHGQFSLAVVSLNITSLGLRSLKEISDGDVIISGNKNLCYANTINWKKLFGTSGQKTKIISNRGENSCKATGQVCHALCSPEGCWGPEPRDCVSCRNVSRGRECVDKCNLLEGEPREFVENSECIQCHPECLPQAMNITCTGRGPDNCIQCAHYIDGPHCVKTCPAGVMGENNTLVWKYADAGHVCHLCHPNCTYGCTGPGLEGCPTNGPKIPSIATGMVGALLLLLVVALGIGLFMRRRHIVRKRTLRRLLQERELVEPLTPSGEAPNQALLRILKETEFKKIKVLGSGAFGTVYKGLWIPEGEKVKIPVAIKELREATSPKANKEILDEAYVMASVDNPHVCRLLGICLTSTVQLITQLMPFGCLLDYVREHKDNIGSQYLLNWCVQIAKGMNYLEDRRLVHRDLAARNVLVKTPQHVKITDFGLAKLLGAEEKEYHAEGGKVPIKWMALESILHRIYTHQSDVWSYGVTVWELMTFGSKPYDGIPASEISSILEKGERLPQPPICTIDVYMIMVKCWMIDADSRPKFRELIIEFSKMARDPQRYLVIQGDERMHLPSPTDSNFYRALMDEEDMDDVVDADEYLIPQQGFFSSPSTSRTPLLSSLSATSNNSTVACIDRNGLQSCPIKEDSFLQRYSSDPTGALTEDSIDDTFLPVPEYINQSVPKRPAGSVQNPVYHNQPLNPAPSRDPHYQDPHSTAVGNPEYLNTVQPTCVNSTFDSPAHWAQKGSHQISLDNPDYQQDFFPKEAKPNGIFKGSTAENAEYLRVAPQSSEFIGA
# [18] = target: Follistatin-related protein 3 (Homo sapiens) (UniProt O95633); assay: compounds binding follistatin-related protein 3 – biochemical, small-molecule microarray, 635 nm fluorescence, primary screen (AID 1105); settings: FSTL3 binding, higher = more signal;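 note: score merges emission near 667 nm and signal to noise per printed spot across three slides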
# Chain of Follistatin-related protein 3 (Homo sapiens) (O95633 whole entry, looked up): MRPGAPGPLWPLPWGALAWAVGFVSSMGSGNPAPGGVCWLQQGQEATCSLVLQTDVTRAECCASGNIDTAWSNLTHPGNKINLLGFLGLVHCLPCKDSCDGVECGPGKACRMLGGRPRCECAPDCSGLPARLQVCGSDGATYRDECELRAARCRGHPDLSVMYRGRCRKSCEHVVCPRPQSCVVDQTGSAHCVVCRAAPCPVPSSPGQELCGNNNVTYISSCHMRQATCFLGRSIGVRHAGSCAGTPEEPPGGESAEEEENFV
# [19] = target: Dickkopf-related protein 1 (Homo sapiens) (UniProt O94907); assay: small molecules binding DKK1 protein – biochemical, small-molecule microarray, 635 nm fluorescence scan, primary screen (AID 1106); settings: higher = more signal;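 note: score merges emission near 667 nm with signal to noise over three replicate slides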
# Chain of Dickkopf-related protein 1 (Homo sapiens) (O94907 whole entry, looked up): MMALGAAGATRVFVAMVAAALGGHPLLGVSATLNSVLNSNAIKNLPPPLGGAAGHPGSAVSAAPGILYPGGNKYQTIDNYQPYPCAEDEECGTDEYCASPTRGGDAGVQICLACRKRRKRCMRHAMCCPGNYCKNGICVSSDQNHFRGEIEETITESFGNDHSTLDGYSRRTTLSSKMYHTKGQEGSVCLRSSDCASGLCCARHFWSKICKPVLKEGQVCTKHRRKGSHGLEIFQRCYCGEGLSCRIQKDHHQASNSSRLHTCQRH
# [20] = tested on: Inhibin beta A chain (activin A); assay: small molecules binding activin A – biochemical, small-molecule microarray, 635 nm fluorescence scan, primary screen (AID 1107); settings: INHBA, higher = more signal;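 note: mouse activin A protein probed at 4.33 µg/mL on printed slides; score merges bound-protein fluorescence near 667 nm with spot signal-to-noise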
compound,measurement,setting,value
O=C(O)[C@H]1C[C@H]2C(=O)N3CCC[C@H]3C(=O)N2[C@H]1c1ccc(O)cc1,composite z-score,[1],-0.57
same,z-score,[2],0.428 (inactive)
same,z-score,[3],-0.613 (inactive)
same,z-score,[4],0.333 (inactive)
same,composite z-score,[5],0.631
same,z-score,[6],0.863 (inactive)
same,composite z-score,[7],0.0212
same,composite z-score,[8],-0.571
same,composite z-score,[9],-1.23
same,composite z-score,[10],-0.268
same,composite z-score,[11],0.383
same,composite z-score,[12],-0.0067
same,composite z-score,[13],0.915
same,z-score,[14],0.127 (inactive)
same,composite z-score,[15],-1.41
same,composite z-score,[16],-0.474
same,composite z-score,[17],-1.51
same,composite z-score,[18],-0.949
same,composite z-score,[19],-1.13
same,composite z-score,[20],-0.209
COC(=O)[C@@]1(Cc2ccccc2)[C@H]2c3cc(C(=O)N4CCCC4)n(Cc4c(CO)[nH]cc(C)c4=O)c3C[C@H]2CN1C(=O)c1ccccc1,composite z-score,[1],0.138
same,z-score,[2],-0.0602 (inactive)
same,z-score,[3],0.94 (inactive)
same,z-score,[4],0.171 (inactive)
same,composite z-score,[5],3.18
same,z-score,[6],-0.799 (inactive)
same,composite z-score,[7],0.539
same,composite z-score,[8],-0.218
same,composite z-score,[9],0.12
same,composite z-score,[10],0.0478
same,composite z-score,[11],0.893
same,composite z-score,[12],0.896
same,composite z-score,[13],1.24
same,z-score,[14],0.796 (inactive)
same,composite z-score,[15],0.303
same,composite z-score,[16],0.132
same,composite z-score,[17],0.113
same,composite z-score,[18],0.0713
same,composite z-score,[19],-0.135
same,composite z-score,[20],1.27
CCCCC(=C=CC[C@@H](O)c1ccc(CO)o1)CCO,composite z-score,[1],0.954
same,z-score,[2],1.46 (inactive)
same,z-score,[3],-0.614 (inactive)
same,z-score,[4],0.297 (inactive)
same,composite z-score,[5],0.418
same,z-score,[6],0.572 (inactive)
same,composite z-score,[7],-0.13
same,composite z-score,[8],0.436
same,composite z-score,[9],0.0341
same,composite z-score,[10],-0.071
same,composite z-score,[11],0.175
same,composite z-score,[12],-0.119
same,composite z-score,[13],-0.479
same,z-score,[14],0.37 (inactive)
same,composite z-score,[15],0.788
same,composite z-score,[16],0.621
same,composite z-score,[17],-0.617
same,composite z-score,[18],-0.0762
same,composite z-score,[19],0.294
same,composite z-score,[20],1.26
O=C1[C@H]2C=C(I)[C@H](C[C@@H]2OCCCCO)[C@@]12CO2,composite z-score,[1],0.9
same,z-score,[2],-1.04 (inactive)
same,z-score,[3],-0.983 (inactive)
same,z-score,[4],0.0593 (inactive)
same,composite z-score,[5],0.512
same,z-score,[6],-1.09 (inactive)
same,composite z-score,[7],-0.0534
same,composite z-score,[8],0.573
same,composite z-score,[9],0.186
same,composite z-score,[10],-0.165
same,composite z-score,[11],1.15
same,composite z-score,[12],-0.0509
same,composite z-score,[13],0.0634
same,z-score,[14],0.0898 (inactive)
same,composite z-score,[15],-0.0509
same,composite z-score,[16],0.0622
same,composite z-score,[17],-0.15
same,composite z-score,[18],-0.0542
same,composite z-score,[19],0.062
same,composite z-score,[20],0.873
C#CCN1[C@@H](Cc2ccc(O)cc2)C(=O)O[C@H](Cc2ccccc2)[C@@H]1/C=C/C1CC1,composite z-score,[1],-0.193
same,z-score,[2],-0.257 (inactive)
same,z-score,[3],-4.95 (inactive)
same,z-score,[4],1.09 (inactive)
same,composite z-score,[5],0.602
same,z-score,[6],-0.495 (inactive)
same,composite z-score,[7],-0.144
same,composite z-score,[8],-0.204
same,composite z-score,[9],-0.139
same,composite z-score,[10],-0.0081
same,composite z-score,[11],-0.0032
same,composite z-score,[12],-0.366
same,composite z-score,[13],-0.337
same,z-score,[14],1.99 (inactive)
same,composite z-score,[15],0.172
same,composite z-score,[16],-0.102
same,composite z-score,[17],0.002
same,composite z-score,[18],-0.149
same,composite z-score,[19],0.0874
same,composite z-score,[20],0.718
C=CC[C@]12N=C(c3ccc(OCCCO)cc3)O[C@H]1c1ccccc1N(CCS(=O)(=O)c1ccccc1)C2=O,composite z-score,[1],1.49
same,z-score,[2],-1.07 (inactive)
same,z-score,[3],-1.51 (inactive)
same,z-score,[4],0.811 (inactive)
same,composite z-score,[5],2.14
same,z-score,[6],1.02 (inactive)
same,composite z-score,[7],0.0561
same,composite z-score,[8],0.698
same,composite z-score,[9],1.07
same,composite z-score,[10],-0.0828
same,composite z-score,[11],1.43
same,composite z-score,[12],0.419
same,composite z-score,[13],0.777
same,z-score,[14],-2.04 (inactive)
same,composite z-score,[15],0.374
same,composite z-score,[16],1.3
same,composite z-score,[17],0.595
same,composite z-score,[18],1.11
same,composite z-score,[19],0.694
same,composite z-score,[20],1.26
O=C1OCCC=C[C@H]2OC34C=CCN(c5ccc(Cl)cc5)C(=O)[C@H]3N(CCCO)C(=O)[C@@H]4C12 (stereo not given in full),composite z-score,[1],-0.827
same,z-score,[2],-0.0304 (inactive)
same,z-score,[3],-1.36 (inactive)
same,z-score,[4],0.0341 (inactive)
same,composite z-score,[5],-1.28
same,z-score,[6],1.31 (inactive)
same,composite z-score,[7],0.0058
same,composite z-score,[8],-0.469
same,composite z-score,[9],-0.792
same,composite z-score,[10],-0.116
same,composite z-score,[11],-0.41
same,composite z-score,[12],-0.227
same,composite z-score,[13],0.0093
same,z-score,[14],-1.29 (inactive)
same,composite z-score,[15],0.0364
same,composite z-score,[16],-1.4
same,composite z-score,[17],-0.522
same,composite z-score,[18],-0.181
same,composite z-score,[19],-0.455
same,composite z-score,[20],1.52
NCCCCCNC(=O)[C@H]1C[C@H]2C(=O)N3CCC[C@H]3C(=O)N2[C@H]1c1ccc(O)cc1,composite z-score,[1],1.56
same,z-score,[2],-0.948 (inactive)
same,z-score,[3],-0.283 (inactive)
same,z-score,[4],-0.507 (inactive)
same,composite z-score,[5],2.58
same,z-score,[6],-0.346 (inactive)
same,composite z-score,[7],0.821
same,composite z-score,[8],0.813
same,composite z-score,[9],0.573
same,composite z-score,[10],0.426
same,composite z-score,[11],0.94
same,composite z-score,[12],1.63
same,composite z-score,[13],0.684
same,z-score,[14],-0.391 (inactive)
same,composite z-score,[15],1.01
same,composite z-score,[16],1.28
same,composite z-score,[17],0.781
same,composite z-score,[18],1.34
same,composite z-score,[19],1.24
same,composite z-score,[20],1.12
COC(=O)[C@@]1(Cc2ccccc2)[C@H]2c3cc(C(=O)N4CCCC4)n(Cc4ccc(O)c(OC)c4)c3C[C@H]2CN1C(=O)c1ccccc1,composite z-score,[1],-0.358
same,z-score,[2],1.21 (inactive)
same,z-score,[3],0.943 (inactive)
same,z-score,[4],2.06 (inactive)
same,composite z-score,[5],3.43
same,z-score,[6],-0.667 (inactive)
same,composite z-score,[7],0.641
same,composite z-score,[8],-0.786
same,composite z-score,[9],0.79
same,composite z-score,[10],0.249
same,composite z-score,[11],0.117
same,composite z-score,[12],0.611
same,composite z-score,[13],1.08
same,z-score,[14],-2.95 (inactive)
same,composite z-score,[15],0.253
same,composite z-score,[16],0.632
same,composite z-score,[17],-0.527
same,composite z-score,[18],0.202
same,composite z-score,[19],-0.817
same,composite z-score,[20],0.939
COc1ccc([Si](C)(C)[C@H]2[C@H](CCn3cc([C@H](O)c4ccccc4)nn3)O[C@@]3(C(=O)N(C)c4ccccc43)[C@@H]2C)cc1,composite z-score,[1],-0.133
same,z-score,[2],-2.61 (inactive)
same,z-score,[3],0.644 (inactive)
same,z-score,[4],-0.254 (inactive)
same,composite z-score,[5],0.446
same,z-score,[6],0.271 (inactive)
same,composite z-score,[7],-0.0317
same,composite z-score,[8],0.176
same,composite z-score,[9],0.133
same,composite z-score,[10],-0.171
same,composite z-score,[11],1.17
same,composite z-score,[12],-0.0149
same,composite z-score,[13],0.376
same,z-score,[14],1.11 (inactive)
same,composite z-score,[15],-0.133
same,composite z-score,[16],-0.621
same,composite z-score,[17],-0.55
same,composite z-score,[18],-0.165
same,composite z-score,[19],-0.529
same,composite z-score,[20],0.209

# From PubChem BioAssay
